{"source": "the supplement of paper PMC11417369", "note": "The full ranking holds about 25,000 sequences; the median of “ln(normalized median fluorescence intensity)” is about 6.7, and the highest 2% start at about 10. This excerpt belongs to a sample that is enriched for the highest values."}
{"test_system": "PfHDP1 homeodomain (GST-tagged)", "assay": "gcPBM binding intensity (ln(normalized median fluorescence intensity)); higher = stronger DNA binding", "method_in_brief": "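GST-tagged P. falciparum DNA-binding domains, expressed in E. coli (about 25 μg on average), were applied for 1 h to an Agilent 4 × 180k array of primer-extended double-stranded 36-bp intergenic genomic probes plus negative controls. The binding buffer was 1× PBS with 1% milk, 0.2 mg/ml BSA, 0.5% salmon testes DNA and 0.03% Triton X-100. Bound protein was detected with Alexa488 anti-GST antibody and scanned at 488 nm. Binding intensity is the highest Masliner-normalised natural-log median intensity across replicate spots of either probe orientation.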"}
{"sequence": "AAATTAATACATTATTGTACTTTTCATGTGCAGAAA [XGTACX_site8284]", "gcPBM binding intensity (ln)": 8.11}
{"sequence": "TTTTGTACAAAAATAATGCACACTATATCAAGTTTT [CACACA_site3595]", "gcPBM binding intensity (ln)": 10.4}
{"sequence": "ATATATATTAAAAATAGTACATATAATAAAAATCAT [XGTACX_site4265]", "gcPBM binding intensity (ln)": 6.57}
{"sequence": "TTCGTTCTTTTATGCACACTCAACATATAAATTAAA [CACACA_site1209]", "gcPBM binding intensity (ln)": 10.1}
{"sequence": "AAAAAAAAATACAAAATAGCAATAAATACACAAACG [GTGCAC_negctrl_site707]", "gcPBM binding intensity (ln)": 7.12}
{"sequence": "ATTTGTATTGTATATGCACACATAGAACACTTTTTT [CACACA_site9373]", "gcPBM binding intensity (ln)": 9.69}
{"sequence": "TAAATTATAATATGCACACAAAATGTTATATTAAAA [CACACA_site376]", "gcPBM binding intensity (ln)": 9.55}
{"sequence": "ACAAGTATTCCTTTTGCACACCTTTCTGCACCTTAT [CACACA_site3873]", "gcPBM binding intensity (ln)": 11.1}
{"sequence": "TATAAACATTAAAGGTGTACAATTTAATTTCAATTT [XGTACX_site2944]", "gcPBM binding intensity (ln)": 6.28}
{"sequence": "GAAAAATATATTCTGGTGCATGAATAAAATCATAAA", "gcPBM binding intensity (ln)": 9.33}
{"sequence": "GATAAATGTATATATGCATGCACATATATTTATACA [TGCATGCA_site748]", "gcPBM binding intensity (ln)": 8.96}
{"sequence": "TTGATGTATACAATGTAGATTATTTAATATTTCAAT [GTGCAC_negctrl_site203]", "gcPBM binding intensity (ln)": 6.12}
{"sequence": "GAGGTACATTAATTAGTGCATTAAAATTTTTATCCT", "gcPBM binding intensity (ln)": 9.85}
{"sequence": "TCATATGTATAAATTAGTACATATTTAATGGATATA [XGTACX_site3298]", "gcPBM binding intensity (ln)": 6.26}
{"sequence": "CCACTAATTATGTGCACACAAATTAAAGGTCTACAA [CACACA_site4259]", "gcPBM binding intensity (ln)": 11.4}
{"sequence": "TATTTTAGTAAAGGTGGTACTTTTAAGTTCATGTAT [XGTACX_site1854]", "gcPBM binding intensity (ln)": 6.23}
{"sequence": "TCTACTATTATATATTGTACAAATGATACTTATATT [XGTACX_site1819]", "gcPBM binding intensity (ln)": 6.61}
{"sequence": "GATCCTGGTTCTTGTGGTACTTGTTCATTTGTTATA [XGTACX_site7164]", "gcPBM binding intensity (ln)": 6.69}
{"sequence": "TATGTTCCTTTTTGTTGTACTGAAAAATTATGTTCA [XGTACX_site3981]", "gcPBM binding intensity (ln)": 6.61}
{"sequence": "TAAAATAATATTTATGTGCACATATAATTATTAATT", "gcPBM binding intensity (ln)": 10.7}
{"sequence": "AATATAAAATAATGCACACATAAACAAAAAATCAAA [CACACA_site1371]", "gcPBM binding intensity (ln)": 10.4}
{"sequence": "ATTATTAATAATTGTGTGCACAAATATTTATATGCT", "gcPBM binding intensity (ln)": 10.6}
{"sequence": "AGAAAAAAAATGTATACACACAAATATAAAGAAGGA [CACACA_site3806]", "gcPBM binding intensity (ln)": 7.09}
{"sequence": "GAAAAGCATAGATGCACACATATATATATATATATA [CACACA_site2169]", "gcPBM binding intensity (ln)": 9.77}
{"sequence": "ATACATTTATTGTATTGTACATAATATTATATATTC [XGTACX_site7115]", "gcPBM binding intensity (ln)": 6.55}
{"sequence": "AAAATAAGTAATTACTAATATATAAATTAATAATTA [CACACA_negctrl_site1602]", "gcPBM binding intensity (ln)": 5.84}
